A selection: hits, their analogues and other compounds. The true share with any hit is near 3%.
TR SRC2 fluor cs: counter-screen for TRb-SRC2 inhibitors: fluorescence interference | Potency, µM (doses to about 106 µM) | AID 1479 | TRb/SRC2 Texas Red total fluorescence interference | hit rate 0.29% among 280,000; active means well fitted curve in either direction with a large enough effect; inconclusive means small, poorly fitted or top-dose-only effect
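Human TRb ligand-binding domain at 0.6 uM with 20 nM Texas Red SRC2 peptide in Tris buffer containing 1 uM T3 and 5% DMSO, incubated with compound 5 h at ambient temperature. Total fluorescence (555/632 nm) calculated as parallel + 2 × perpendicular.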
TRb-SRC2 inh: disrupts binding of human TR beta to SRC2; hit rate 0.065% among 280,000; AID 1469; Potency, µM (titrated, usually from 106 µM), hits mostly inhibitors; P10828; TRbeta-SRC2 peptide binding, fluorescence polarization; receptor liganded with 1 µM T3; further: nearly all actives have a fitted effect of over 50% in size
Target sequence (P10828 whole entry, looked up): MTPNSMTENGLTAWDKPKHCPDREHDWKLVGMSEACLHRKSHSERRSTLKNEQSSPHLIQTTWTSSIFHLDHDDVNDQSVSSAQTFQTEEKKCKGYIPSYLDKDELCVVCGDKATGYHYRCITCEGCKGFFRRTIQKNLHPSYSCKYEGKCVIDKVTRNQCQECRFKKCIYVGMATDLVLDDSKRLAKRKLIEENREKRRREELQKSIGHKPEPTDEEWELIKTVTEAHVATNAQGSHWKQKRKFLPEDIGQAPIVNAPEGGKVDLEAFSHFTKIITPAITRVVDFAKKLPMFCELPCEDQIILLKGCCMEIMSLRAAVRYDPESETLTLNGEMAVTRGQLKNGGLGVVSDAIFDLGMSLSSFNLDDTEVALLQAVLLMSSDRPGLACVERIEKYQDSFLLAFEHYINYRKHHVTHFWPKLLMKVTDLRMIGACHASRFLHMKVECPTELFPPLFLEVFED
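Read-out is fluorescence polarization (555 nm excitation, 632 nm emission) of a Texas Red SRC2 coactivator peptide; loss of signal reflects blocked binding to human TRb ligand-binding domain in the presence of 1 uM T3.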
Tau fibril ThT: tau fibrillization inhibition (ThT binding); hit rate 2.1% among 270,000; recombinant tau K18 P301L, heparin-induced fibrillization, ThT fluorescence; Potency, µM (top dose mostly 57.4 µM), hits mostly inhibitors; P10636; AID 1460; further: nearly all actives have a fitted effect of over 55% in size
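Heparin-induced (20 uM) aggregation of recombinant human K18 P301L tau, 15 uM unlabeled with 0.24 uM labeled, pH 7 acetate buffer, 6 hr at 37 C with compound. Fibrils quantified by 30 uM ThT fluorescence after 1 hr ambient incubation.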
Tau fluor cs: counter-screen for tau fibril formation inhibitors | AID 1463 | hit rate 0.93% among 280,000 | tau K18 P301L (four-repeat tau fragment) Alexa594 fluorescence, heparin fibrillization | Potency, µM (titrated, usually from 57.7 µM); further: nearly all actives have a fitted effect of over 55% in size
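Human K18 P301L tau (15 uM unlabeled plus 0.24 uM Alexa 594-labeled, final) in 100 mM sodium acetate pH 7 was mixed with compound and 20 uM heparin and incubated 6 hr at 37 C.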
Tau fibril FP: inhibitors of human tau fibril formation; P10636; K18 P301L tau heparin fibrillization, Alexa594 FP, 6 h; Potency, µM (series often up to 57.7 µM), most hits filed as inhibitors; hit rate 0.39% among 280,000; further: nearly all actives have a fitted effect of over 55% in size
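Compound effects on tau fibrillization are measured by Alexa 594 fluorescence polarization (ex 555, em 632 nm). K18 P301L tau is used at 15 uM with 0.24 uM labeled tracer, and 20 uM heparin induces aggregation over 6 hr at 37 C.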
A number is an active result; - = inactive; ? = inconclusive; . = no result shown; ! = not active in a repeat; [ ] = remark or other dose. Unless noted, the call rests on the fitted dose curve; in most records, active means well fitted curve in the direction sought with a large enough effect; inconclusive means small, poorly fitted or top-dose-only effect, or another doubt; inactive means no such curve, though single readings can be large; an effect the other way counts as inactive or inconclusive.

SMILES	TR SRC2 fluor cs	TRb-SRC2 inh	Tau fibril ThT	Tau fluor cs	Tau fibril FP
COc1ccc(-c2c(N)nnc3c2[nH]c2ccccc23)cc1OC	-	-	?	-	-
CN=C(N)NCC1CCOC1 (stereo not given)	-	-	.	.	.
COc1ccc(C(=O)c2ccccc2)cc1	-	-	-	-	-
COc1ccc(CCNC(=O)c2ccc3nc(-c4ccco4)c(-c4ccco4)nc3c2)cc1OC	11.2µM[quencher]	?	6.31µM	12.6µM[quencher]	?
C=CCCC(=O)Nc1nc(C)c(-c2csc(Nc3ccc(Cl)cc3Cl)n2)s1	-	-	7.9µM	14µM[quencher]	-
CCOc1ccc(Cc2n[nH]c(=S)n2N)cc1	-	-	-	-	-
CCOC(=O)Cc1csc(NC(=O)c2ccc(Br)o2)n1	-	-	-	-	-
N#CCC(=O)Nc1ccc(C(=O)OCC(=O)Nc2ccccc2Sc2ccccc2)cc1	-	-	-	?	28.2µM
COc1ccc(-c2cc(-c3cc(F)ccc3O)[nH]n2)cc1OC	-	-	?	25µM[quencher]	?
Cc1ccc(Nc2nc(-c3ccccc3)nc3ccccc23)cc1	-	-	?	10µM[quencher]	18µM
CCCCC(=O)/C=C/n1c(=S)oc2ccccc21	-	-	14µM	-	?
O=C(CCn1cnc2onc(-c3ccc(F)cc3)c2c1=O)N1CCN(c2ccccc2F)CC1	-	-	-	-	-
N#C/C(=C\c1ccc(O)c(O)c1)C(=O)NCCc1ccccc1	-	-	?	?	-
CC(=O)C1=C(O)C(=O)N(CCCN2CCOCC2)C1c1ccccc1[N+](=O)[O-] (stereo not given)	-	-	25µM	?	?
O=C(O)C1Nc2c(O)cccc2C2C=CCC12 (stereo not given)	?	-	13µM	?	?
COc1ccc2c(c1)c(CC(=O)Nc1c(C)cccc1C)c(C)n2C(=O)c1ccc(Cl)cc1	-	-	-	-	-
CCCCOc1ccc(C(=O)Nc2ccc(N3CCN(C(=O)C(C)C)CC3)cc2)cc1	-	-	2µM	-	-
CCOC(=O)Cc1csc(NC(=O)c2ccc(C)cc2)n1	-	-	-	-	-
O=C(Nc1cccc(F)c1)c1cccnc1NCCc1ccccc1	-	-	-	?	18µM
COC(=O)/C(=C\C(=O)c1ccc([N+](=O)[O-])cc1)Nc1ccc(OC)cc1	-	-	3.2µM	?	?
CC(=O)Cn1ncc(Br)c(Br)c1=O	-	-	?	-	?
O=C(CSc1nnc(-c2ccccc2)o1)c1cccc([N+](=O)[O-])c1	11µM[quencher]	-	?	-	-
CCSc1ccc(C(=O)NCC(=O)O)cc1	-	-	-	-	-
O=[N+]([O-])c1cc([N+](=O)[O-])c2c(=Nc3ccccc3)n(-c3ccccc3)n(O)c2c1	-	-	14µM	16µM[quencher]	?
CCOc1ccc(-c2cccc(NS(=O)(=O)c3c(C)cc(C)cc3C)c2)nn1	-	-	-	?	-
SMILES	TR SRC2 fluor cs	TRb-SRC2 inh	Tau fibril ThT	Tau fluor cs	Tau fibril FP
Cc1cccc(CCNC(=O)Cn2ncc3c(=O)oc4ccccc4c32)c1	-	-	-	-	?
Cc1ccc(NS(=O)(=O)c2ccc3[nH]c4c(c3c2)CCCCCC4)cc1	-	-	-	11µM[quencher]	?
CCOC(=O)c1ccc(NS(=O)(=O)c2ccc3c(c2)n(C)c(=O)n3C)cc1	-	-	-	-	-
CC(C)(C)C1CC=C2C(C#N)=C(N)C(C#N)(C#N)C(c3cccs3)C2C1 (stereo not given)	-	-	?	-	?
CC(C)c1ccc(/C=C(\c2nc3ccccc3[nH]2)S(=O)(=O)c2ccccc2)cc1	-	-	-	-	-
CCc1nn(CC(=O)NCCc2ccc(OC)cc2OC)c(=O)c2cc3c(OC)cccc3n12	?	-	?	-	-
CN(C)c1ccc(NC(=O)c2cccc(C(=O)Nc3ccc(N(C)C)cc3)n2)cc1	-	-	15.8µM	?	-
CCOC(=O)c1cc(OC(=O)c2ccc(C)cc2)n(-c2ccccc2)n1	-	-	?	-	-
CC(=O)Nc1ccc(N2CCCCC2)cc1	-	-	-	-	-
Cc1ccc(Cl)cc1Cl	-	-	.	.	.
CN1C2C=C3C(C#N)=C(N)C(C#N)(C#N)[C@@H](c4cccc(F)c4)[C@@H]3C1CC2 (stereo not given in full)	-	-	20µM	-	?

Bioassay records as filed in PubChem.
